# Source: PubChem (several laboratories)
# pPAFAH FP inh = pPAFAH (human) enzyme inhibition; Q13093; recombinant pPAFAH, FP-rhodamine probe fluorescence polarization; inhibition, % at 3.39 µM; actives 1.5% (n = 330,000);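 active = inhibition above the mean inhibition across the screen plus 3 SD, cut at about 25% in these data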;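 also: inhibitors block binding of the rhodamine activity-based probe so polarization drops; 0% = enzyme with DMSO and 100% = wells lacking pPAFAH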
# PAFAH2 FP inh = inhibitors of human PAFAH2; recombinant PAFAH2, FP-rhodamine activity probe, fluorescence polarization; inhibition, % at 3.39 µM; actives 0.99% (n = 340,000);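 active = inhibition above the mean over all tested compounds plus 3 SD, cut at about 30% in these data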;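 also: inhibitors block probe labeling of enzyme so polarization drops; 0% = enzyme with DMSO and 100% = wells lacking PAFAH2 protein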
# PAFAH1B3 FP inh = blocks human PAF acetylhydrolase 1B catalytic subunit 3. Q15102. recombinant PAFAH1B3, FP-rhodamine probe, fluorescence polarization. inhibition, % at 3.39 µM. actives 0.28% (n = 340,000). AID 492972;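 active = inhibition above the screen-wide average of all tested compounds plus 3 SD, cut at about 25% in these data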;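 also: 0% = enzyme with DMSO only and 100% = wells lacking PAFAH1B3 protein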
# Target sequence (Q15102 whole entry, looked up): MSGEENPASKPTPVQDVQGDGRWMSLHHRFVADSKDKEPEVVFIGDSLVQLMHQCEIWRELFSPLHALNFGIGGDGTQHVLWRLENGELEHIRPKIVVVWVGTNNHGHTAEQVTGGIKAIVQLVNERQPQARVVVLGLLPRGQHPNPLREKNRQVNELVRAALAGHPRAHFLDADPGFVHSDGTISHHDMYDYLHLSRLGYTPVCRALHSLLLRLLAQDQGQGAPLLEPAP
# DSG3 Ab inh = blocks pemphigus antibody binding to human desmoglein-3; P32926; DSG3-coupled beads, scFv-anti-DSG3-GFP binding, flow cytometry; stronger effect = lower value; binding (percent of control), % at 10 µM; actives 0.48% (n = 310,000); AID 588358;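 active = binding more than 3 SD below its plate's average and above zero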;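 also: hits lower antibody fragment binding to DSG3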
# PfM18AAP inh = blocks P. falciparum M18 aspartyl aminopeptidase. recombinant PfM18AAP, H-Glu-NHMec fluorogenic cleavage. inhibition, % at 7.35 µM. actives 1.2% (n = 290,000);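 active = inhibition above the campaign mean inhibition over all tested compounds plus 3 SD, cut at about 28% in these data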;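 also: 0% = plate median of test compound wells and 100% = 2 mM ZnCl2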
# PAFAH1B2 inh = blocks human PAF acetylhydrolase 1b catalytic subunit 2 | P68402 | recombinant PAFAH1B2, FP-rhodamine activity probe, fluorescence polarization | inhibition, % at 3.39 µM | actives 1.2% (n = 340,000) | AID 492953;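 active = inhibition above the mean of all tested compounds plus 3 SD, cut at about 24% in these data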;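 also: 0% = enzyme with DMSO and 100% = wells lacking PAFAH1B2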
# Target sequence (P68402 whole entry, looked up): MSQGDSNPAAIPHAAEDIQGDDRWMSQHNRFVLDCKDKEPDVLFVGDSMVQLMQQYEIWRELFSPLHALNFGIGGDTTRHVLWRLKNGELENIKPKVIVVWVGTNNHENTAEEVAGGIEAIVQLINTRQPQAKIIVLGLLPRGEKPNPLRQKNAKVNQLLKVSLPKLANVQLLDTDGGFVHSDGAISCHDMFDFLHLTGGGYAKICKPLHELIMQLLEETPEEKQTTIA
# PAFAH2 confirm = confirmation of human PAFAH2 inhibitors; AID 493030; shares compounds with PAFAH2 FP inh; inhibition, % at 3.39 µM; recombinant PAFAH2, FP-rhodamine activity probe, fluorescence polarization; actives 65% (n = 2,300);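 active = mean inhibition over three repeats above a set limit taken from the earlier primary screen, cut at about 30% in these data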;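 also: inhibitor blocks binding of rhodamine activity probe so polarization falls; 0% = enzyme with DMSO and 100% = wells lacking PAFAH2 protein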
# * hit, by the source's call; . = no result given. Shown are actives, neighbours in structure and some others; about 3.8% of the full set was active somewhere.
SMILES,pPAFAH FP inh,PAFAH2 FP inh,PAFAH1B3 FP inh,DSG3 Ab inh,PfM18AAP inh,PAFAH1B2 inh,PAFAH2 confirm
O=C(COC(=O)C1=COCCO1)Nc1ccc2c(c1)OCO2,6,69*,5,103,-10,3,52*
COc1ccccc1NS(=O)(=O)c1cc(NC(=O)c2sccc2C)ccc1N1CCOCC1,-6,-8,-5,89,1,-3,.
CC1=NN(C(N)=S)C(=O)C1N=Nc1ccc(F)cc1 (configuration not stated),.,-3,6,111,14,2,.
CCN(CC)S(=O)(=O)c1cc(C(=O)OCC(=O)Nc2cccc(Br)c2)ccc1F,15,32*,-8,106,-5,-8,22
CSc1nc(=O)[nH]nc1Sc1ccccc1,.,.,.,103,.,.,.
NC(=O)NC(=O)COC(=O)c1cccc(NS(=O)(=O)/C=C/c2ccccc2)c1,6,4,9,104,0,7,.
O=C(Nc1ccccc1Cl)Nc1ccnn1C1CCN(C(=O)C2CCOC2)CC1 (configuration not stated),.,.,.,97,.,.,.
CCC(=O)Nc1nc(C)c(-c2csc(Nc3ccc(S(=O)(=O)Nc4cc(C)on4)cc3)n2)s1,.,.,.,.,12,.,.
O=c1oc(-c2ccccc2)nc2ccsc12,1,44*,4,.,1,-4,30*
O=C(COc1ccccc1[N+](=O)[O-])Nc1cccc(S(=O)(=O)NC2=NCCCCC2)c1,7,8,4,96,.,7,.
O=C(ON=C1CCN(c2ccc([N+](=O)[O-])cc2)CC1)c1ccccc1,10,90*,7,100,3,6,86*
COCCOC(=O)c1c(C)oc2ccc(O)c(CN3CCC(C)CC3)c12 (tested in a mixture with another compound),.,6,2,88,.,0,.
Cc1ccc(C(=O)OCC(=O)NC(C)c2ccccc2)cc1C (configuration not stated),17,75*,4,95,.,-3,63*
O=C(COC(=O)c1ccc(Cl)cc1)NC1CCCCCC1,9,78*,4,113,.,4,79*
O=C(COC(=O)c1cccnc1Cl)NC1CCCCC1,2,72*,6,96,.,6,49*
COc1cc2c(cc1OC)-c1cc(N3CCc4ccccc43)nc(=O)n1CC2,-1,53*,2,.,7,3,41*
CC1CCC(NC(=O)COC(=O)c2cccnc2Cl)CC1 (configuration not stated),8,70*,17,105,.,7,42*
CCN1C(=O)[C@H]2[C@@H](c3ccc(C)cc3)N[C@]3(CCCN(Cc4ccc(OC)cc4)C3=O)[C@H]2C1=O,.,.,.,107,.,.,.
Cc1ccc(S(=O)(=O)NCCC(=O)NCCCSc2ccccc2)cc1,4,-2,-2,.,.,1,.
COc1cc(/C=C/C(=O)OCC(=O)Nc2ccc(Cl)cn2)ccc1O,5,64*,7,99,.,4,66*
O=c1oc(-c2cccs2)nc2ccccc12,-1,56*,19,.,5,6,35*
Cc1nc(NC(=O)COC(=O)C2CC2C)c(Cl)cc1Cl (configuration not stated),19,34*,8,.,.,2,26
O=C(COC(=O)/C=C/c1ccccc1)NC1CCCCCC1,.,89*,7,102,.,2,82*
O=C(COC(=O)c1cc(Cl)ccc1[N+](=O)[O-])Nc1cccc2ccccc12,10,23,10,.,-7,0,.
CCN(CC)S(=O)(=O)c1cc(NC(=O)COC(=O)c2ccc(NC(=O)CC#N)cc2)ccc1C,20,51*,-21,87,6,-9,50*
SMILES,pPAFAH FP inh,PAFAH2 FP inh,PAFAH1B3 FP inh,DSG3 Ab inh,PfM18AAP inh,PAFAH1B2 inh,PAFAH2 confirm
Nc1ccccc1CCc1ccccc1N,.,.,.,106,.,.,.
Cc1ccc(NC(=O)COC(=O)C2=COCCO2)cc1,4,47*,2,101,-1,2,39*
NCCC(=O)N1c2ccccc2Sc2ccccc21,5,-5,6,115,2,-6,.
O=[N+]([O-])c1ccc(-c2nc(Cl)c3c(n2)CCCC3)o1,.,.,.,105,.,.,.
COc1cccc(/C=C/C(=O)OCC(=O)Nc2cc(C(F)(F)F)ccc2Cl)c1,2,33*,2,102,-13,-3,24
O=C(COC(=O)c1ccco1)NCCc1ccc(Cl)cc1,-2,49*,8,.,.,7,31*
c1ccc(C2[C@H]3CN(CC4CCCCC4)[C@H](c4ccccc4)C34CC2(c2cccnc2)C4)cc1 (some centres not stated),4,56*,17,108,.,2,-2
O=C(NCCCn1ccnc1)c1sc2cc([N+](=O)[O-])ccc2c1Cl,.,.,.,105,.,.,.
O=C(OCC1CC(c2ccccc2)=NO1)c1ccco1 (configuration not stated),-7,33*,8,.,1,-2,24
O=C(COC(=O)c1ccco1)NC1CCCCC1,10,80*,-1,97,3,-5,68*
CCc1cccc(CC)c1NC(=O)COC(=O)c1ccc(F)c(S(=O)(=O)N(CC)CC)c1,17,30*,8,95,-6,4,26
COc1ccc(/C=C/C(=O)OCC(=O)Nc2cccc(S(=O)(=O)NC3=NCCCCC3)c2)cc1,3,68*,9,.,.,-2,50*
Cc1ccsc1C(=O)OCC(=O)NC1CC1,0,33*,-5,102,.,-1,13
O=C(Nc1cccc(-c2cccc(Cl)c2)c1)C1CCN(Cc2nccs2)CC1,.,.,.,99,.,.,.
O=C(Cc1cccs1)Nc1ccc(S(=O)(=O)Nc2ncccn2)cc1,17,12,12,102,5,-2,.
CN(C)c1ccc(C=NN2C(=O)CSC2=S)c(Cl)c1,.,.,.,111,.,.,.
O=C(COC(=O)Cc1c(Cl)cccc1Cl)NCc1ccccc1,.,.,.,102,.,.,.
O=C(COC(=O)c1ccc(CNS(=O)(=O)c2ccc(F)c(Cl)c2)cc1)NCC1CCCCC1,7,59*,4,.,-1,5,66*
O=C(c1ccc(Oc2ccc(C(F)(F)F)cc2[N+](=O)[O-])cc1)N1CCOCC1,2,34*,5,110,-1,-5,27
Cc1sc2nc(C(C)(C)C)oc(=O)c2c1C,9,36*,-7,94,8,5,40*
Cc1nnc(NC(=O)c2ccc3c(c2)OCO3)s1,0,-1,4,98,11,3,.
